# Pf growth 48h = inhibits P. falciparum growth in the first generation, 48 h | P. falciparum luciferase growth in erythrocytes, 48 h | hit rate 5.9% among 310,000 | Potency, µM (highest dose often 28.7 µM), without a hit: top-dose activity change, negative = inhibition, actives largely listed as inhibitors; further: potency means the concentration at half of the fitted maximal effect; on the % scale 0 is the no-effect control and ±100 the full control effect
#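 Luminescence readout; reporter = integrated firefly luciferase in P. falciparum. RBC culture at 2% hematocrit, 0.1% parasitemia final, 37 C/5% CO2; decreased signal taken as growth inhibition.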
# NS1 function inh = influenza NS1 inhibition; Potency, µM (highest dose often 46.1 µM), inactives show at the highest dose activity, positive = more growth; hit rate 0.4% among 270,000; AID 2326; calls by dose curve; further: potency means the concentration at half of the fitted maximal effect; actives are rising curves; nearly all actives have a fitted effect of over 50% in size
#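 OD600 was taken as the measure of yeast growth restored by compound in an NS1-expressing S. cerevisiae strain. Cells had been washed out of glucose medium and diluted 1:100 into galactose -URA medium, pH 6.0.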
# Pf growth 96h = P. falciparum growth inhibition at 96 hour, primary screen for plastid delayed-death inhibitors | P. falciparum luciferase reporter growth, 96 h | Potency, µM (series often up to 28.7 µM), without a hit: at the highest dose activity change, negative = inhibition, actives largely listed as inhibitors | hit rate 6.9% among 320,000 | AID 504834; further: potency means the concentration at half of the fitted maximal effect; on the % scale 0 is the no-effect control and ±100 the full control effect
#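 Erythrocytes infected with luciferase-expressing P. falciparum were dispensed at 2% hematocrit and 0.05% parasitemia (final), then incubated with compounds 96 hours at 37 C in 5% CO2. Luminescence after detection reagent addition reported growth.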
# Shiga toxin inh = inhibitors of Shiga toxin in Vero cells. AID 2315. hit rate 9.2% among 290,000. Vero cells, Shiga toxin protein synthesis inhibition reporter. inhibition, % at 38.7 µM; in the data active means inhibition mostly above about 28%, no sharp cut-off; inactive means mostly below about 43%; further: 0% is about no effect
# Cycloheximide cs = affects cycloheximide protein synthesis inhibition readout, counter-screen. max response, %. hit rate 12% among 300,000. cell reporter, cycloheximide protein synthesis inhibition counterscreen; in the data active means max response mostly above about 13%, no sharp cut-off; inactive means mostly below about 14%; further: read at 38.3 µM for the half of the compounds with a filed dose; 0% is about no effect
# Numbers without * were called inactive; i = inactive; ? = inconclusive; · = no result shown; + = active, no number; [ ] = another dose, or the depositor's remark. Hits are enriched below; roughly 21% of the tested compounds scored in any of these assays. Unless noted, the call rests on the fitted dose curve; in most records, active means well fitted inhibition curve with a large enough effect; inconclusive means small, poorly fitted or top-dose-only effect, or another doubt; inactive means no such curve, though single readings can be large or run the other way.
SMILES,Pf growth 48h,NS1 function inh,Pf growth 96h,Shiga toxin inh,Cycloheximide cs
COc1cc(C(=O)Nc2ccc(S(=O)(=O)Nc3cc(C)on3)cc2)cc(OC)c1OC,1%,4%,-9%,-10,1
CCOC(=O)c1ccc(CSc2nnc(-c3ccncc3)n2N)cc1,-25%,1%,23%,77,41*
Cc1onc(-c2ccccc2)c1C(=O)OCc1nnc(-c2ccccc2)o1,4%,·,?,·,·
CCC(C)NC(=O)CSc1nc2c(sc(=S)n2Cc2ccco2)c(=O)n1-c1ccccc1 (centres undefined),·,1%,76%,-15,-2
O=C1CCN(CCc2ccccc2)CCN1CCSc1ccc(Br)cc1,59%,-37%,68%,-5,2
CCc1ccc(-c2csc3[n+]2CCN3C(C)=O)cc1,2.9µM*,29%,?,20,5
O=C(N/N=C/c1ccc(N2CCCCC2)o1)c1ccccc1,?,15%,?,75*,37*
CCN(Cc1nc2ccccc2c(=O)[nH]1)Cc1nc2ccsc2c(=O)[nH]1,?,0%,1.5µM*,-14,-2
COc1ccc2cc(C#N)c(=O)oc2c1,·,·,·,-4,-5
O=C(NC1CCCC1)C1c2ccccc2C(=O)N1CCCN1CCOCC1 (centres undefined),7%,-18%,17%,0,-4
O=C(CC1Nc2c3ccccc3nc(=S)n2C1=O)NC1CCCCC1 (centres undefined),?,·,?,-23,1
Cc1nnc(SCC(=O)NC2CCCC2)n1C(C)C,19%,6%,1%,-38,20*
COc1ccc(CNC(=S)Nc2ccccc2-c2ccccc2)cc1,?,·,8.3µM*,-4,1
O=C(Nc1ccccc1)C(Cl)C(=O)c1ccccc1 (centres undefined),1%,-136%,-18%,·,36*
CCOc1cc(CN2CCN(Cc3ccc(C)o3)C(CCO)C2)ccc1OC (centres undefined),10%,-2%,?,-12,10
COc1ccc2c(c1)CCCC21NC(=O)N(CC(=O)NC(=O)NCc2ccccc2)C1=O (centres undefined),-28%,·,-27%,-29,-9
COc1ccc(/C(O)=C2/C(=O)C(=O)N(CCCN3CCOCC3)C2c2ccc(C(C)C)cc2)cc1 (centres undefined),-1%,1%,?,30,-1
Cc1cc(C(=O)N/N=C/c2cc(Br)c(Br)o2)n[nH]1,12%,-22%,-4%,80*,23*
Cc1ccc(CSc2nnc(SCC(=O)N/N=C/C=C/c3ccccc3[N+](=O)[O-])s2)cc1,198%,-13%,111%,48*,21*
C=CCNC(=O)C1CC2Cn3c(nc4cc5ccccc5cc43)C2N1C (centres undefined),-6%,?,?,38*,41*
CCOC(=O)N1CCC(=NNc2ccnc3cc(Cl)ccc23)CC1,?,·,2.6µM*,12,4
CN(C)c1ccc(/C(=N\O)c2ccccc2)cc1,61%,8%,59%,83*,35*
CN(C(=O)c1ccc2c(=O)n3c(nc2c1)CCCCC3)c1ccccc1Cl,-1%,-4%,-10%,24,19*
Cc1cc(C)nc(NC(=O)/C=C/c2ccc3c(c2)OCO3)c1,161%,12%,195%,66*,52*
COCC1CCCCN1Cc1cn(-c2ccccc2)nc1-c1ccc2c(c1)OCO2 (centres undefined),?,-3%,?,10,7
SMILES,Pf growth 48h,NS1 function inh,Pf growth 96h,Shiga toxin inh,Cycloheximide cs
CN(C1CCCCC1)S(=O)(=O)c1ccc2c(c1)c(=O)c(C(=O)NCCCN1CCCC1)cn2C,·,-1%,13µM*,-3,-7
COc1ccc(N=C2C(=O)N3c4c(cccc42)C(C)=CC3(C)C)cc1,?,-33%,12µM*,-5,-3
O=C(c1ccc(Cl)cc1)c1cnc(Nc2ccccc2Cl)s1,230%,-9%,i,120*,50*
O=C(Nc1ccc(Cl)cc1)c1ccc2c(=O)n3c(nc2c1)CCCCC3,6%,9%,6%,41*,54*
CCOC(=O)c1sc(NC(=S)NC(=O)c2cccc(OC)c2)nc1C,4%,-1%,121%,5,10
CSc1c2c(nc3ncnn13)CCC2,?,14%,9.3µM*,-7,-4
COc1ccc(N2CC(C(=O)NCCc3ccc(Cl)cc3)CC2=O)c(OC)c1 (centres undefined),?,·,11%,·,·
O=S(=O)(N/N=C/c1ccc2c(c1)OCO2)c1ccc(Br)cc1,?,7%,14%,-25,-1
Cc1ccc(C2C(C#N)=C(N)OC3=C2C(=O)CC(C)(C)C3)s1 (centres undefined),?,-3%,43%,-4,-2
c1ccc2nc3c(cc2c1)CCCCCC3,·,-8%,-19%,-4,11
Cc1csc2nc(O)c(C(=O)NCc3ccc4c(c3)OCO4)c(=O)n12,?,·,-21%,·,·
CC(C)Cc1ccc(CN2CCCC(NC(=O)c3cccc(-n4cnnc4)c3)C2)cc1 (centres undefined),13µM*,30%,-22%,11,13
CCc1cc(C(=O)N/N=C/c2c(C)[nH]c3ccccc23)cs1,5%,-26%,-27%,-64,25
O=C(OC(C(=O)NC1CCCC1)c1ccccc1F)c1ccco1 (centres undefined),21%,-15%,47%,30,5
Nn1cnnc1N/N=C\c1ccc(-c2ccccc2[N+](=O)[O-])o1,-6%,2%,38%,12,17*
O=C(O)c1ccc(/C=N/Nc2ncc(Cl)cc2Cl)cc1,45%,-4%,48%,65*,21
Cc1ccc(NC(=O)CCN2CCOCC2)cc1C,19%,-3%,0.93µM*,-4,-5
CC1CCN(S(=O)(=O)c2ccc3c(c2)N(C)C(=O)CC(=O)N3C)CC1,-4%,11%,21%,11,-2
CCCOc1ccc(C(=O)NCC(c2cccs2)N(C)C)cc1 (centres undefined),30%,-6%,-13%,57,20*
CC(C)(C)c1ccccc1OCC(=O)Nc1ncn[nH]1,·,-3%,38%,-8,1
COC(=O)C1=C(Nc2ccccc2NC(=O)c2ccccc2C(=O)O)CSC1,70%,-7%,-1%,103*,56*
CC1(C)CC(=O)C2=C(C1)NC1=C(C(=O)c3ccccc31)C2c1ccccc1 (centres undefined),13µM*,26%,?,-7,-2
N#C/C(=C\c1cn(CCOc2ccccc2F)c2ccccc12)C(=O)NCc1cccs1,-7%,6%,26%,-3,-1
Cc1ccc(N2CCN(S(=O)(=O)c3nnc(NC(=O)c4ccco4)s3)CC2)cc1,?,-34%,-3%,13,-3
CCOc1ccc(C(=O)Nc2ccc3c(c2)OCO3)cc1OCC,-4%,4%,·,12,0
COc1ccc(/C=C/C(=O)Nc2cc(S(=O)(=O)N3CCOCC3)ccc2C)cc1OC,-29%,·,-19%[5.75 µM],-9,-3
O=C(NCCc1csc(-c2ccc(C(F)(F)F)cc2)n1)c1cccs1,?,-5%,?,29,-3
CCc1nnc(NC(=O)COc2ccc3c(c2)OCO3)s1,39%,-7%,27%,3,-1
CCOC(=O)N1CCN(C(=O)c2cn(C)c(=O)c3c2c2ccccc2n3C)CC1,?,-9%,·,13,-1

# Screening data as filed in PubChem.
